Screens from PubChem BioAssay.
Hits are enriched below; roughly 1.8% of the tested compounds scored in any of these assays.
UHRF1 binding = blocks human UHRF1 binding to methylated DNA; UHRF1 binding to methylated oligo, TR-FRET; 370,000 tested, 0.75% active; inhibition, % at 4.4 µM; in the data active = inhibition above about 21%;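 also: UHRF1 SRA domain binding a hemimethylated CpG hairpin DNA probe; 0% = median of test compound wells and 100% = reference inhibitor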
UBC13 polyUb = blocks human UBC13 polyubiquitin chain formation; P61088; TR-FRET; inhibition, % at 20 µM; 330,000 tested, 0.47% active; AID 485273; in the data active = inhibition above about 45%, passing the limit was not always enough
Target sequence (P61088 whole entry, looked up): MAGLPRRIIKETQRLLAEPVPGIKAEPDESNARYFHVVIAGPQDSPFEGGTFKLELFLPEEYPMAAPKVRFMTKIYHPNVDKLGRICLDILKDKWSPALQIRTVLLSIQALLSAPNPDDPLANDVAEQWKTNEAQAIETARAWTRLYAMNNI
MBD2 DNA inh = blocks human MBD2 binding to methylated DNA; TR-FRET, MBD2 binding to methylated oligonucleotide; Q9UBB5; 370,000 tested, 0.31% active; inhibition, % at 4.4 µM; AID 686964; in the data active = inhibition above about 13%
Target sequence (Q9UBB5 whole entry, looked up): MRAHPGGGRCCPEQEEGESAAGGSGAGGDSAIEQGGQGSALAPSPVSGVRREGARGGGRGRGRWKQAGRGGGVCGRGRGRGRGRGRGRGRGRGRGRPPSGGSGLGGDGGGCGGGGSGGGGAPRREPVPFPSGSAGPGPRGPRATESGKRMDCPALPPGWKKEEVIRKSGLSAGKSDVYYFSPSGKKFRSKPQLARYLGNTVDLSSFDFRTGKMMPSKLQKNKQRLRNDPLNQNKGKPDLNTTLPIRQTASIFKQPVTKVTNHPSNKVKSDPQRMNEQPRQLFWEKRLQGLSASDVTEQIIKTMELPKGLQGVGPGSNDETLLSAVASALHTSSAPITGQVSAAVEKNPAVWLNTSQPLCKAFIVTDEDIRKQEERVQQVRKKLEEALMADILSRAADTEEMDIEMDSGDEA
Neddylation inh = inhibitors of human cullin neddylation; AID 651699; calls only at 25 µM; 360,000 tested, 0.58% active; TR-FRET cullin neddylation, biochemical; P61081+Q13564; in the data active = inhibition above about 36%
Neddyl inh conf = cullin neddylation inhibition, confirmation | shares compounds with Neddylation inh | TR-FRET cullin neddylation biochemical assay | 1,800 tested, 13% active | calls only at 25 µM; in the data active = inhibition above about 40%;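 also: neddylation substrate is the cullin 1 ring ligase complex with SKP2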
* hit, by the source's call.

Screening Cc1oc(-c2cccs2)nc1CSCC(=O)NC1CC1 returned UHRF1 binding 0, UBC13 polyUb 1, MBD2 DNA inh 5, Neddylation inh active and Neddyl inh conf inactive.
For CCOc1ccccc1C1C(C(=O)Nc2ccccc2OC)=C(C)Nc2nc(CCCO)nn21 (centres undefined) the results were UHRF1 binding 22*, UBC13 polyUb 3, MBD2 DNA inh 2 and Neddylation inh inactive.
Screening O=C(COc1ccc2c3c(c(=O)oc2c1)CCCC3)NCCN1CCOCC1 returned UBC13 polyUb 8, Neddylation inh active and Neddyl inh conf inactive.
Cc1ccnc(N2C(=O)c3cccc4c([N+](=O)[O-])ccc(c34)C2=O)c1 was read as UHRF1 binding 1, UBC13 polyUb -70, MBD2 DNA inh -1 and Neddylation inh active.
Cc1ccc(-c2nc3ccccc3c(=O)n2CCCN2CCOCC2)cc1 was read as UHRF1 binding 12, UBC13 polyUb -6, MBD2 DNA inh 3 and Neddylation inh inactive.
For COc1ccc(-c2ccnc(-c3ccc(OCCCF)cc3)n2)cc1 the results were UHRF1 binding -2, UBC13 polyUb 1, MBD2 DNA inh 2 and Neddylation inh inactive.
`COc1ccccc1OCCNC(=O)c1cccc(S(=O)(=O)N2CCN(C)CC2)c1` gave UHRF1 binding -2, UBC13 polyUb 17, MBD2 DNA inh -1 and Neddylation inh inactive.
`CC(=O)COc1ccc2c3c(c(=O)oc2c1)CCCC3` gave UHRF1 binding -5, UBC13 polyUb 14 and MBD2 DNA inh -4.
`CCCC(=O)Nc1nnc(S(=O)(=O)N(C)Cc2ccco2)s1` gave UBC13 polyUb -3 and Neddylation inh inactive.
For Oc1ccccc1C=NNc1nc2ccccc2s1 the results were UHRF1 binding -2, MBD2 DNA inh -3, Neddylation inh active and Neddyl inh conf inactive.
Screening NC(=S)Nc1cc2ccccc2c2ccccc12 returned UHRF1 binding -2, UBC13 polyUb 6, MBD2 DNA inh -5 and Neddylation inh inactive.
FC(F)(F)c1cccc(Cc2noc(CN3CCCC(CN4CCCC4)C3)n2)c1 (centres undefined) was read as UHRF1 binding -1, UBC13 polyUb 20, MBD2 DNA inh -5 and Neddylation inh inactive.
O=C(COc1ccc2c3c(c(=O)oc2c1)CCCC3)NCCCN1CCOCC1 was read as UHRF1 binding 6, UBC13 polyUb 1, MBD2 DNA inh -2, Neddylation inh active and Neddyl inh conf inactive.
N#Cc1nc(-c2ccco2)oc1NCc1ccccc1Cl was read as UHRF1 binding 1, UBC13 polyUb -4, MBD2 DNA inh 4, Neddylation inh active and Neddyl inh conf inactive.
Cc1ccc(OCC(=O)NNC(=O)Cc2ccc(S(=O)(=O)N3CCOCC3)s2)cc1 was read as UHRF1 binding 1, UBC13 polyUb -10, MBD2 DNA inh -1 and Neddylation inh inactive.
O=C(NCCCc1ccccc1)c1ccccc1O was read as UHRF1 binding 1, UBC13 polyUb 6, MBD2 DNA inh -4, Neddylation inh active and Neddyl inh conf inactive.
For O=C(NNC1=Nc2ccccc2SC1)c1cccc([N+](=O)[O-])c1 the results were UHRF1 binding -1, UBC13 polyUb -4, MBD2 DNA inh -2, Neddylation inh active and Neddyl inh conf inactive.
CCCCC1=CC2=CC(=O)C(C)(OC(=O)CC)C(=O)C2=CN1CCc1ccccn1 (centres undefined) was read as UHRF1 binding -4, UBC13 polyUb -12, MBD2 DNA inh -2, Neddylation inh active and Neddyl inh conf inactive.
`Cn1cncc1C#Cc1ccc2cc(CCO)oc(=O)c2c1` gave UHRF1 binding -11, UBC13 polyUb 11, MBD2 DNA inh 1, Neddylation inh active and Neddyl inh conf inactive.
For CN1CCCC1CCNc1ccc2sc3ccccc3c(=O)c2c1 (centres undefined) the results were UHRF1 binding -13, UBC13 polyUb 10, MBD2 DNA inh -11 and Neddylation inh inactive.
COc1ccc(-c2cnc(C(O)c3ccccc3)[nH]2)cc1 (centres undefined) was read as UHRF1 binding 1, MBD2 DNA inh -1 and Neddylation inh inactive.
Screening NC(=O)CCCn1c(C(=O)c2ccc(Cl)cc2)c2ccc([N+](=O)[O-])cc2[n+]1[O-] returned UHRF1 binding -7, UBC13 polyUb -27, MBD2 DNA inh -3 and Neddylation inh inactive.
NC(=O)C1CCC(NC(=O)OCc2ccccc2)CC1 (centres undefined) was read as UHRF1 binding -1, UBC13 polyUb 4, MBD2 DNA inh 0 and Neddylation inh inactive.
`COc1cccc(CN2CC(C(=O)N(C)Cc3nc4ccc(F)cc4[nH]3)CCC2=O)c1` (centres undefined) gave UHRF1 binding 25*, UBC13 polyUb -10, MBD2 DNA inh 0 and Neddylation inh inactive.
For CCN(CC)CCN(C(=O)c1cc2c(ccc3ccccc32)oc1=O)c1nc2cc3c(cc2s1)OCCO3 the results were UHRF1 binding -2, UBC13 polyUb 24, MBD2 DNA inh -2, Neddylation inh active and Neddyl inh conf inactive.
Cc1ccccc1NC(=O)C1CCCN(S(=O)(=O)c2cccc3cccnc23)C1 (centres undefined) was read as UHRF1 binding 0, UBC13 polyUb 2, MBD2 DNA inh -2 and Neddylation inh inactive.
For C#CCOCCOCCOCCNc1nc(N2CCOCC2)nc(N2CCN(C(=O)CCCCCCCCCCNC(=O)[C@H](CO)n3cc(CCCSC)nn3)CC2)n1 the results were UHRF1 binding 8, UBC13 polyUb 2, MBD2 DNA inh 2 and Neddylation inh inactive.
For Cc1ccc([N+](=O)[O-])cc1NC(=O)c1cccnc1 the results were UHRF1 binding 39*, UBC13 polyUb 0, MBD2 DNA inh 5 and Neddylation inh inactive.
`O=C(O)C1CCN(C(=O)COc2ccc3c4c(c(=O)oc3c2)CCC4)CC1` gave UHRF1 binding 6, UBC13 polyUb 7, MBD2 DNA inh 6, Neddylation inh active and Neddyl inh conf inactive.
`CC(=O)N1N=C(c2ccco2)CC1c1ccc(Cl)o1` (centres undefined) gave UHRF1 binding 33*, UBC13 polyUb 3, MBD2 DNA inh 6 and Neddylation inh inactive.
COc1ccc(-c2cc3ccc(OCC(C)=O)cc3oc2=O)cc1OC was read as UHRF1 binding -2, UBC13 polyUb 16, MBD2 DNA inh -8 and Neddylation inh inactive.
For Cc1ccc(NC(=O)N2CCCC(C(=O)O)C2)cc1 (centres undefined) the results were UHRF1 binding -2, UBC13 polyUb 5, MBD2 DNA inh 3 and Neddylation inh inactive.
`Cc1ccc2cc3cc(C(=O)NCCCN4CCc5ccccc5C4)oc3nc2c1` gave UHRF1 binding -5, UBC13 polyUb 5, MBD2 DNA inh -6, Neddylation inh active and Neddyl inh conf active.
Cc1c(C(=O)Nc2ccc(S(=O)(=O)NCC3CCCO3)cc2)cccc1[N+](=O)[O-] (centres undefined) was read as UHRF1 binding 21*, UBC13 polyUb 0, MBD2 DNA inh -3 and Neddylation inh inactive.
For CC(=O)Nc1cccc(NC(=O)CSc2nnnn2C)c1 the results were UHRF1 binding 4 and MBD2 DNA inh 3.
O=C(c1ccc(Cl)cc1)N1CCN(C(=O)C2CCCCC2)CC1 was read as UHRF1 binding 5, UBC13 polyUb -7, MBD2 DNA inh 0 and Neddylation inh inactive.
